Screening data: PubChem, National Center for Advancing Translational Sciences (NCATS)
RXFP1 antagonist = blocks the human relaxin receptor RXFP1; activity change, negative = inhibition, % at 57.5 µM; HEK293-RXFP1, relaxin-stimulated cAMP HTRF, 30 min; hits give low values; 350,000 compounds, 0.59% hits; AID 1259400; Q9HBX9;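 active = activity change of -60% or lower, but not beyond a set lower limit; inconclusive = change between -60% and -40%, or beyond the set limit; inactive = change above -40%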
Target sequence (Q9HBX9 whole entry, looked up): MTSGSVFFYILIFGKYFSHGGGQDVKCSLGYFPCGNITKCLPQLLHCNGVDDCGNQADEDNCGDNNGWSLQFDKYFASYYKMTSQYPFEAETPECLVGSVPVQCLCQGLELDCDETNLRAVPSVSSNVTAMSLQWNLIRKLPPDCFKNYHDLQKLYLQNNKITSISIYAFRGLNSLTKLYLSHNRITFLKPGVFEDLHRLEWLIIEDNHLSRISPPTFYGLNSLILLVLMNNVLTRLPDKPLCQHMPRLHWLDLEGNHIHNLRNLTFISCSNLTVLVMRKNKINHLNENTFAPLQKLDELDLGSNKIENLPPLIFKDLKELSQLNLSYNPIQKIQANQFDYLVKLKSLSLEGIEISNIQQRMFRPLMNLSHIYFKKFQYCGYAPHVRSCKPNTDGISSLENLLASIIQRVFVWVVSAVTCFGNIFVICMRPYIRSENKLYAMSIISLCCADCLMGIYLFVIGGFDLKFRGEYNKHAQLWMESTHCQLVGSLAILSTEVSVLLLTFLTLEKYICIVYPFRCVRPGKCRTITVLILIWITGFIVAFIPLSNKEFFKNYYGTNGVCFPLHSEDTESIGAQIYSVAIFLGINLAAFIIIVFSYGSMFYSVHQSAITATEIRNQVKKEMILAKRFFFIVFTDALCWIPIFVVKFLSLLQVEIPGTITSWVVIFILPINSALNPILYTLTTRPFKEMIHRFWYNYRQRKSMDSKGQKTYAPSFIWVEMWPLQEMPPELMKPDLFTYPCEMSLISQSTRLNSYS
gsp antagonist = antagonizes gsp, the McCune-Albright syndrome mutation; gsp-mutant cells, cAMP HTRF, 30 min; Potency, µM (highest dose often 76.9 µM), most hits filed as inhibitors; 340,000 compounds, 0.4% hits; AID 624288; calls by dose curve; cell line not stated here;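 note: intracellular cAMP measured with PDE inhibitor Ro 20-1724 present during compound exposure; nearly all actives have a fitted effect of over 65% in size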
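G418-selected cells were plated in DMEM/10% FBS for 16-24 h at 37C, then treated with compounds plus the PDE inhibitor […] (300 uM solution added) for 30 min at 37C. Intracellular cAMP was measured by HTRF after 30 min lysis at room temperature.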
RXFP1 agonist = activates the human relaxin receptor RXFP1; HEK293T-RXFP1 cAMP TR-FRET, 30 min; response scale: percent of porcine relaxin response, buffer zero; 370,000 compounds, 0.3% hits; Q9HBX9; AID 2676; Potency, µM (titrated, usually from 57.5 µM), usual class: activators; active = well fitted activation curve with a large enough effect; inconclusive = small, poorly fitted or top-dose-only effect; note: nearly all actives have a fitted effect of over 60% in size
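Agonist response is measured as cAMP accumulation in an RXFP1-transfected HEK293T line under PDE4 inhibition. Values are scaled between buffer-only and 29 nM porcine relaxin, and EC50s come from standard Hill equation fits.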
TSHR antag = human thyrotropin receptor antagonism; activity change, negative = inhibition, % at 11.5 µM; TSHR-expressing cells, TSH-stimulated cAMP HTRF, 2 h; hits give low values; AID 504810; P16473; 330,000 compounds, 0.2% hits;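 active = activity change below a set negative limit, meaning inhibition stronger than a set level, cut at about -70% in these data; inconclusive = activity change between two set negative limits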
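Inhibition of cAMP made by TSHR-expressing cells under TSH stimulation (4nM final, EC80; 2 h, 37 deg C) is quantified with a one-step lysis HTRF kit, anti-cAMP cryptate versus cAMP-d2.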
gsp ag = activates gsp, the McCune-Albright syndrome mutation | gsp mutant cells, cAMP HTRF, 30 min | Potency, µM (doses to about 76.9 µM), usual class: activators | 340,000 compounds, 0.13% hits | AID 624287; active = well fitted activation curve with a large enough effect; inconclusive = small, poorly fitted or top-dose-only effect, or another doubt; inactive = no such curve, though single readings can be large or run the other way; cell line not stated here;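 note: phosphodiesterase inhibitor Ro 20-1724 added with compounds to block cAMP breakdown; nearly all actives have a fitted effect of over 60% in size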
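Cells in DMEM/10% FBS with G418 were pretreated with compounds in DMSO plus […] (300 uM stock) for 30 min at 37C. cAMP was measured by HTRF (cAMP-d2 plus anti-cAMP antibody-K) after 30 min at room temperature.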
Of the large screens only hits and unclear results are named; the others gave an inactive call; ! = not confirmed by another sample; [ ] = another dose, or the depositor's remark. Compounds with a hit are over-represented: about 1% of the library has one in this group of screens.

COc1cc2ccccc2cc1C(=O)Nc1ccc(Cc2ccncc2)cc1	gsp antagonist 35µM
Cn1c(=O)c2sccc2n2c(CCC(=O)NCc3ccc(Cl)cc3)nnc12	RXFP1 agonist inconclusive (no result: gsp antagonist, TSHR antag, gsp ag)
O=C(NN=C1C2CC3CC(C2)CC1C3)c1ccncc1	gsp ag inconclusive
CCOc1ccc(S(=O)(=O)Nc2ccccc2SC)c2cccnc12	gsp antagonist 13µM
CC(C)c1ccc2oc(=O)cc(CN3CCN(c4ccc(F)cc4)CC3)c2c1	gsp antagonist 35µM
O=C(Nc1cccc(-c2cnc3ccccc3n2)c1)C1CC(=O)N(c2ccccc2)C1 (stereo not drawn)	RXFP1 antagonist -73, gsp antagonist inconclusive
CCOc1cc(N2CCOCC2)c(OCC)cc1NC(=O)c1c(-c2ccccc2)noc1C	none
O=S(=O)(c1ccc(NC(=S)N2CCN(c3ccccc3F)CC2)cc1)N1CCOCC1	none
Fc1ccc(-c2nc(Nc3ccc(F)c(Cl)c3)nc3c2COc2ccccc2-3)cc1	none (no result: gsp antagonist, TSHR antag, gsp ag)
Cc1[nH]n(-c2ccccc2)c(=O)c1C(c1ccc(O)c([N+](=O)[O-])c1)c1c(C)[nH]n(-c2ccccc2)c1=O	gsp antagonist 11µM (no result: RXFP1 agonist, TSHR antag)
CCN1C(=O)/C(=C/c2cn(-c3ccccc3)nc2-c2cccnc2)SC1=S	gsp antagonist inconclusive (no result: RXFP1 agonist, TSHR antag)
O=C(CCN1C(=O)c2cccc3cccc(c23)C1=O)N1CCOCC1	none
N#C/C(=C\c1ccc(-c2cc(Cl)ccc2Cl)o1)C(=O)Nc1ccccc1C(=O)O	none (no result: RXFP1 antagonist, gsp antagonist, TSHR antag, gsp ag)
CC(=O)N(C1CC(C)C(C#N)(C#N)C1(C#N)C#N)N(C)C (stereo not drawn)	none
Cc1ccc(C)c(N2CCN(C(=O)CCS(=O)(=O)c3ccc4c(c3)CCN4C(=O)C3CC3)CC2)c1	TSHR antag -82
CC1Cc2cc(-c3csc(NC(=O)Cc4cccs4)n3)ccc2N1S(C)(=O)=O (stereo not drawn)	TSHR antag -72
COC(=O)c1cc(Nc2nc3ccccc3nc2NS(=O)(=O)c2ccc(C)cc2)ccc1Cl	none (no result: RXFP1 antagonist, gsp antagonist, TSHR antag, gsp ag)
CCN1CCN(c2ccc(S(=O)(=O)N3CCOCC3)cc2NC(=O)c2ccc(C(F)(F)F)cc2)CC1	none
COC(=O)C1=C(C)NC(C)=C(C(=O)OCCc2ccc(N3CCN(C(c4ccccc4)c4ccccc4)CC3)cc2)C1c1cccc([N+](=O)[O-])c1 (stereo not drawn)	none (no result: gsp antagonist, RXFP1 agonist, TSHR antag, gsp ag)
Cc1cccn2c(=O)c3cc(C(=O)NCc4ccccc4Cl)sc3nc12	none (no result: gsp antagonist, TSHR antag, gsp ag)
Cc1ccc(S(=O)(=O)c2ccc([N+](=O)[O-])o2)cc1	RXFP1 antagonist -60 (no result: RXFP1 agonist, TSHR antag)
CCOC(=O)Cc1csc(Nc2ccc(Cl)cc2)n1	none
O=C(Cn1c(-c2cccs2)cc2ccccc21)NCc1ccccc1Br	none (no result: gsp antagonist, TSHR antag, gsp ag)
Cn1c(=O)c2c(c3ccccc31)OC(C)(C)CC2	gsp antagonist active[activator]
COc1cccc(CNC(=O)Nc2ccc3c(c2)N(C)C(=O)c2ccccc2S3)c1	none (no result: gsp antagonist, TSHR antag, gsp ag)
COc1ccc(-c2c[n+](CC(=O)OC3CC(C)CCC3C(C)C)c3n2CCC3)cc1 (stereo not drawn)	RXFP1 antagonist inconclusive
COc1cc(C(=O)Nc2cc3c(cc2C)n(C)c(=O)c(=O)n3C)cc(OC)c1OC	none (no result: gsp antagonist, TSHR antag, gsp ag)
COc1ccc(C2=NOC(Cn3nc(C(=O)NCc4ccco4)cc3-c3ccccc3)C2)cc1 (stereo not drawn)	gsp antagonist 32µM (no result: RXFP1 antagonist)
CC(=O)c1cccc(NC(=O)c2sc3nc4n(c(=O)c3c2C)CCCC4)c1	gsp antagonist inconclusive, TSHR antag -132, gsp ag inconclusive
CC(C)CC1=NN2C(=N)/C(=C\c3coc4ccccc4c3=O)C(=O)N=C2S1	gsp antagonist inconclusive
Cc1ccc(-n2ncc3c(N4CCCC4)ncnc32)c(C)c1	none
O=C(CN1C(=O)C(=O)N(CCC2=CCCCC2)C1=O)c1c[nH]c2ccccc12	RXFP1 antagonist -66 (no result: RXFP1 agonist, TSHR antag)
O=C(CCn1cnc2ccccc2c1=O)NCc1ccccc1	none (no result: RXFP1 antagonist, gsp antagonist, TSHR antag, gsp ag)
O=C(O)C1Cc2ccccc2CN1C(=O)CSc1nnc2ccccn12 (stereo not drawn)	RXFP1 agonist 35µM
CCc1ccccc1N(C(=O)c1snc(C(N)=O)c1N)C(C(=O)NCC1CCCO1)c1ccc(C)o1 (stereo not drawn)	RXFP1 antagonist -119, TSHR antag inconclusive
C=C(CC)C(=O)c1ccc(OCC(=O)O)c(Cl)c1Cl	RXFP1 antagonist -71, gsp antagonist inconclusive (no result: gsp ag)
COc1ccc(C)cc1NC(=O)COC(=O)c1c(C)nn(-c2ccccc2)c1C	gsp antagonist 40µM
C=C(C)C(=O)OCC(O)CO (stereo not drawn)	none (no result: gsp antagonist, RXFP1 agonist, TSHR antag, gsp ag)
CC(C)(C)OC(=O)NCCCCCc1nnc(SCC(=O)Nc2cccc(Cl)c2)o1	gsp antagonist 35µM, TSHR antag inconclusive
O=C(O)CCCCCN1C(=O)/C(=C/c2cn(-c3ccccc3)nc2-c2cccs2)SC1=S	gsp antagonist 35µM, gsp ag inconclusive (no result: RXFP1 agonist, TSHR antag)
COc1cc(NC(=O)COc2cc(O)c3c(c2)OC(C)(C)CC3=O)cc(OC)c1OC	gsp antagonist 35µM (no result: RXFP1 antagonist, gsp ag)
COc1cc(C(=O)Nc2nc(-c3cc(C)ccc3C)c(C)s2)ccc1OCC(=O)Nc1ccc(F)cc1	RXFP1 agonist 32µM, gsp ag inconclusive
Cc1cccc(C(=O)Nc2sc(C(=O)N3CCCC3)c(C)c2C#N)c1	gsp antagonist 32µM
CCCCCn1c(-c2cccc(C)c2)nc2ccccc21	RXFP1 antagonist inconclusive (no result: gsp antagonist, TSHR antag, gsp ag)
CC(Oc1ccc2c3c(c(=O)oc2c1)CCC3)C(=O)NCC1CCC(C(=O)O)CC1 (stereo not drawn)	gsp antagonist 32µM (no result: RXFP1 antagonist, gsp ag)
Cc1cc(N2CCN(c3cccc(C(F)(F)F)c3)CC2)n2nc(-c3ccccc3C)nc2n1	none (no result: RXFP1 antagonist, gsp antagonist, TSHR antag, gsp ag)
Cc1cc(Cl)n2c(nc3cc(F)c(F)cc32)c1C#N	TSHR antag -73
CCOC(=O)c1c(C)[nH]c(C(=O)COC(=O)CCC(=O)c2ccc3c(c2)OCCO3)c1C	gsp antagonist 28µM
COc1ccc(S(=O)(=O)NCCc2c[nH]c3ccc(C)cc23)cc1	gsp antagonist 32µM, gsp ag inconclusive
C=C(CN(C)C)C(=O)c1ccc(C)cc1C	RXFP1 antagonist -81, gsp antagonist 50µM (no result: RXFP1 agonist, TSHR antag)
CCS(=O)(=O)N1CCC2(CC1)OC(=O)C(C)=C2C(=O)NCc1ccccc1C	none (no result: RXFP1 antagonist, gsp antagonist, TSHR antag, gsp ag)
CNC(=S)N(Cc1ccco1)Cc1cc2cc(OC)c(OC)cc2[nH]c1=O	gsp antagonist 6.3µM
COc1cc(C(=O)Nc2nc(-c3ccc(F)cc3)cs2)ccc1OCC(=O)N1CCOCC1	gsp antagonist 35µM
CCOc1cc(C#N)c(-n2nnc3c(sc4nc(C)cc(C)c43)c2=O)cc1OCC	none (no result: RXFP1 antagonist, gsp antagonist, TSHR antag, gsp ag)
CC(NCc1ccc2c(c1)OCO2)c1ccccc1 (stereo not drawn)	none
